# HepG2 viability = qHTS for Inhibitors of TGF-b: Cytotox Counterscreen. actives 0.76% (n = 410,000). HepG2 CAGA-GFP viability, ATP luminescence, 18 h. Potency, µM (titrated, usually from 46.1 µM), most hits filed as cytotoxic
#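 CellTiter-Glo luminescence gave cytotoxicity after 18 hours at 37 degrees C. The cells were HepG2 CAGA-GFP in 1% FBS DMEM, stimulated with 500 pg/mL TGF-beta after compound addition. %Activity was normalised to no-cell wells (complete cell-killing) and DMSO (no toxicity), and curves were fitted and classified.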
# TDP1 block = qHTS Assay for Inhibitors of Tyrosyl-DNA Phosphodiesterase (TDP1) | recombinant TDP1, AlphaScreen DNA substrate cleavage | Tyrosyl-DNA phosphodiesterase 1 (Homo sapiens), Q9NUW8 | actives 0.28% (n = 350,000) | AID 485290, 2010 | Potency, µM (doses to about 130 µM), actives largely listed as inhibitors; also: nearly all actives have a fitted effect of over 40% in size
# Target sequence (Q9NUW8 whole entry, looked up): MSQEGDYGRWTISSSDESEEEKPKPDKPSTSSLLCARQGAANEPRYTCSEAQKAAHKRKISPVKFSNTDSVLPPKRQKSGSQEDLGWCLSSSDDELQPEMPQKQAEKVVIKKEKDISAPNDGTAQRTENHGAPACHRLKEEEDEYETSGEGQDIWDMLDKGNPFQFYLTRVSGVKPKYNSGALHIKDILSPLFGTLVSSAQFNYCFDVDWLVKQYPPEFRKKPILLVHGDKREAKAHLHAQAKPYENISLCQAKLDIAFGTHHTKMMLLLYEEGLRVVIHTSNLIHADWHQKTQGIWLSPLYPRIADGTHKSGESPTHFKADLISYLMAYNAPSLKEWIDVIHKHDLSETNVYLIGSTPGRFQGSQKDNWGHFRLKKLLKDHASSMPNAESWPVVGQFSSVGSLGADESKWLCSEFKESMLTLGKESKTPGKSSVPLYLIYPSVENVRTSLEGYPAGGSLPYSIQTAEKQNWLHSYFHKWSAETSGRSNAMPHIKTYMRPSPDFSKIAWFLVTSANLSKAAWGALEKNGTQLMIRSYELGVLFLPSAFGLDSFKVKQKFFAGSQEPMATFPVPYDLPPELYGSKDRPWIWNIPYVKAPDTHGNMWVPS
#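 Steps: enzyme plus compound, 15 min RT; add biotin/phosphotyrosine-FITC oligonucleotide (15 nM final), react 5 min; add donor/acceptor beads (10 ug/ml final), 10 min; read AlphaScreen. Tdp1 at 1 nM final.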
# TGFb inhibitor = qHTS for Inhibitors of TGF-b; actives 1.2% (n = 410,000); HepG2 CAGA-GFP TGF-b/SMAD3 reporter, GFP fluorescence, 18 h; TGF-beta stimulated, 500 pg/mL final; Potency, µM (top dose mostly 46.1 µM), hits mostly inhibitors; also: nearly all actives have a fitted effect of over 65% in size
#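 Per well, imaged GFP fluorescence of HEPG2 CAGA-GFP cells gives the signal; cells get compound, then TGF-beta (500 pg/mL final), 18 h at 37 degrees C; %Activity versus -TGF-beta and +DMSO controls.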
# IL-1B inflam inh = qHTS for Inhibitors of Inflammasome Signaling: IL-1-beta AlphaLISA Primary Screen | activity change, % at 57.5 µM | actives 4.7% (n = 360,000) | THP-1 LPS/ATP IL-1B secretion, AlphaLISA, 16 h; hits give low values | AID 743279, 2014; in the data active = activity change below about -50%; inconclusive = mostly about -30% to -49%
#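 Secreted IL-1B measured by AlphaLISA bead assay after 16 h compound exposure of THP-1 cells; compounds (final up to 57.5 uM) added 1 h before LPS (250 ng/mL) and ATP (1.25 mM) stimulation; lower signal means less secretion.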
# TDP1 cell noCPT = qHTS for Inhibitors of human tyrosyl-DNA phosphodiesterase 1 (TDP1): qHTS in cells in absence of CPT; DT40 Tdp1-/- hTDP1 cells, no CPT, ATP luminescence, 48 h; Potency, µM (top dose mostly 46.2 µM), actives largely listed as inhibitors; actives 15% (n = 420,000); AID 686978, 2013; also: nearly all actives have a fitted effect of over 55% in size
#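 Stably hTDP1-transfected Tdp1-null chicken DT40 cells were treated with library compounds minus camptothecin and grown for at least 48 hr at 37 °C, after which cellular ATP was quantified by luminescence.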
# DT40 TDP1 CPT = qHTS for Inhibitors of human tyrosyl-DNA phosphodiesterase 1 (TDP1): qHTS in cells in presence of CPT; chicken DT40 Tdp1-/-;hTDP1 cells + 20 nM CPT, ATP luminescence, 48 h; Potency, µM (top dose mostly 46.2 µM), actives largely listed as inhibitors; actives 12% (n = 420,000); AID 686979, 2013; also: nearly all actives have a fitted effect of over 55% in size
#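 Cell growth measured by CellTiter-Glo luminescence after a minimum 48 h, 37 C compound exposure with 20 nM CPT in Tdp1-knockout DT40 cells stably expressing hTDP1, seeded 400/well; qHTS titration format.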
# A number is an active result; n = inactive; u = inconclusive; x = no result given; [ ] = dose if it differs, or a comment. The list is not random: actives were taken first. Their share in the collection is about 18%. Unless noted, calls follow the shape of the dose curve; as a rule, active = well fitted curve in the direction sought with a large enough effect; inconclusive = small, poorly fitted or top-dose-only effect, or another doubt; inactive = no such curve, though single readings can be large; an effect the other way counts as inactive or inconclusive.
SMILES,HepG2 viability,TDP1 block,TGFb inhibitor,IL-1B inflam inh,TDP1 cell noCPT,DT40 TDP1 CPT
Cc1ccc2nsnc2c1S(=O)(=O)N(Cc1ccco1)Cc1cc2ccc(C)c(C)c2[nH]c1=O,n,n,n,n,u,n
NC(=O)C1CCN(CC(=O)Nc2nc(-c3ccccc3)cs2)CC1,n,x,n,n,n,n
COC(=O)c1ccc(/C=C/C(=O)c2ccc(OC)c(OC)c2)cc1,n,n,n,-59,u,u
CC(=O)N1CCN(c2ccnc3cc(Cl)ccc23)CC1,n,n,n,n,n,n
Cc1cccc(OCCSc2nc3ccc(NC(=O)COc4ccccc4)cc3s2)c1,n,n,n,x,u,u
COc1ccc(CC(=O)Nc2nc(-c3cc(OC)ccc3OC)cs2)cc1,n,n,u,-88,u,u
COc1cccc(C(=O)N(Cc2sccc2C)C2CCS(=O)(=O)C2)c1 (configuration not stated),n,n,x,x,n,n
Cc1ccc(CNC(=O)CN2C(=O)NC(C)(c3ccc(Cl)cc3)C2=O)cc1 (configuration not stated),n,x,n,-52,n,n
O=C1Nc2ccc(Br)cc2/C1=N\N=C\C1=C(N2CCOCC2)C(=C/c2ccccc2)/CC1,n,x,n,n,10.3µM,u
CCCCN1CC(C)(C)Oc2cccc(F)c2S1(=O)=O,n,x,n,n,n,n
O=C(CCCC1=NS(=O)(=O)c2ccccc2N1)N1CCN(c2ccc(Cl)cc2)CC1,n,n,u,n,u,16µM
CC(=O)Nc1cc(C(=O)N2CCCC(C)C2)cc2ncn(CCc3ccccn3)c12 (configuration not stated),x,x,x,x,n,n[9.04 µM]
CCN(CC)C(=O)CSc1nnc(-c2cc(-c3ccc(Cl)cc3)nc3ccccc23)o1,n,n,n,n,u,n
CCN(CC)S(=O)(=O)c1cccc(C(=O)/C=C2/N(C)c3ccccc3C2(C)C)c1,n,n,n,u,15µM,21µM
COCCCn1c(SCc2ccccc2F)nc2c(sc3ccccc32)c1=O,n,n,n,x,15µM,u
CN(C)C(=O)c1ccc(-c2cncnc2NCc2cccnc2)cc1,x,x,x,x,n,n
Cc1c(Cl)cccc1NC(=O)Nc1nnc(N(C)C2CCCCC2)s1,n,n,n,x,16µM,15µM
CC(=O)Nc1ccc(S(=O)(=O)N2CCN(Cc3cccc([N+](=O)[O-])c3)CC2)cc1,n,n,n,n,23µM,u
O=C(CSc1nccn1Cc1ccc2c(c1)OCO2)Nc1ccccc1F,n,n,n,x,n,n
COCC(=O)N(Cc1cc2ccccc2[nH]c1=O)c1ccccc1OC,n,n,n,n,n,n
Cn1c2c(c(=O)n(C)c1=O)C(c1ccc(Cl)cc1)C(C#N)=C(N)O2 (configuration not stated),n,n,n,n,n,n
O=C(OCCN1C(=O)c2cccc3c(N4CCOCC4)ccc(c23)C1=O)c1cc(Cl)cc(Cl)c1,x,n,x,x,x,x
Nc1nc2ccccc2cc1C(=O)NCCCCc1ccccc1,x,x,x,n,1.6µM,2.1µM
CCOc1nc(Nc2ccc(OC)c(Cl)c2)nc(OCC)n1,n,n,n,n,u,18µM
CCc1cc(-c2oncc2-c2ccc(OC)cc2)c(O)cc1OC,x,n,x,x,x,x
SMILES,HepG2 viability,TDP1 block,TGFb inhibitor,IL-1B inflam inh,TDP1 cell noCPT,DT40 TDP1 CPT
Cc1cc(C)c(/C=C/c2onc(C)c2S(=O)(=O)N2CCC(C(=O)NCC(C)c3ccccc3)CC2)c(C)c1 (configuration not stated),n,n,u,x,15µM,23µM
COc1ccc(/C=N\NC(=O)c2ccccc2Br)cc1COc1ccc(F)cc1,n,n,n,n,18µM,u
Cc1ccc(-c2nc(NC(=O)CSc3cc(C)c4ccccc4n3)ns2)cc1,n,n,n,n,16µM,13µM
CC1=C(C(=O)NC2CC(C)(C)Cc3c2cnn3-c2cccc(F)c2)OCCO1 (configuration not stated),n,n,n,n,u,u
COc1ccc(N2C(=O)CC(Sc3nc(C)cc(C)c3C#N)C2=O)cc1 (configuration not stated),n,n,n,n,n,n
Cc1ccc(CN2C[C@H](Sc3ccccn3)C[C@H]2C(=O)Nc2ccc3sc(C)nc3c2)cc1,x,x,x,x,n,n[9.04 µM]
CC1(C(=O)Nc2ccc3nc[nH]c3c2)CCN1C(=O)Cc1ccc(-c2ccccc2)cc1 (configuration not stated),n,x,n,n,16.4µM,u
CCOC(=O)N1CCC(NC(=O)c2ccc3c(c2)N(Cc2ccccc2C)C(=O)c2ccccc2S3=O)CC1 (configuration not stated),n,n,u,x,u,u
Cc1nn(Cc2ccccc2)c(C)c1C(=O)OCC(=O)c1cc(C)n(C2CC2)c1C,n,n,n,-58,18µM,23µM
CCCCN1C(=O)N(C)C2NC(=S)NC21 (configuration not stated),n,x,n,n,n,n
COC(=O)c1cc([N+](=O)[O-])c(-n2cncn2)c([N+](=O)[O-])c1,n,n,n,n,5.8µM,5.8µM
Cc1ccc([N+](=O)[O-])cc1Nc1nc(N2CCOCC2)nc(N2CCOCC2)n1,n,n,n,n,n,n
COc1cc(OC)cc(-c2nnc3n2N=C(c2ccc(OC)c(OC)c2)CS3)c1,x,n,x,x,x,x
COc1ccccc1NC(=O)CSc1nnnn1-c1ccccc1OC,n,n,n,n,n,n
COc1ccc(NC(=O)Cn2c(=O)oc3cc(S(=O)(=O)N4CCCCC4C)ccc32)cc1 (configuration not stated),n,n,n,x,21µM,18µM
NC(CSC1(c2ccc(Cl)cc2)c2ccccc2-c2ccccc21)C(=O)O (configuration not stated),n,x,n,n,n,u
COC(=O)c1ccccc1Oc1nc(Cl)cc(OC)n1,n,n,u,n,26µM,18µM
CCOc1cc(OCC)cc(C(=O)N2CCC[C@H]2C(=O)N2CCC[C@H]2C(=O)N(C)Cc2ccccc2)c1,x,x,x,n,0.164µM,n
CN(C)c1ccc(/C=C/c2ccnc3ccc4ccccc4c23)cc1,n,x,u,x,0.13µM,0.14µM
O=[N+]([O-])c1ccc(/C=N/Nc2nc(N3CCCCC3)nc(N3CCCCC3)n2)o1,n,n,n,n,18µM,u
